From the supplement of paper PMC10849652
Of roughly 7,900 targets only a part is listed; those with a hit were picked by preference. About 0.6% of all pairs of compound and target were hits. Values without a mark were called inactive.

Key:
Assay in all cases: log2 fold change, soluble protein after heating vs DMSO (PISA); higher = thermal stabilisation; K562 cells, 10 uM, 30 min; active = over 0.2 and 3.5 SD of the protein, either way, in both replicates (recomputed)
[1] = compound: CS(=O)(=O)c1ccc(-c2cnc(N)c(C(=O)Nc3ccccc3)n2)cc1
Outline: (§1)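 Quantification of soluble protein used TMTpro 16plex LC-MS/MS, with channel sums equalised. Samples were the supernatant after 21,000xg for 90 min of pooled aliquots from K562 cells (2×10^6 cells/mL) treated with 10 μM compound for 30 min, heated for 3 min over 48°C-58°C, and extracted in PBS with 0.5% NP-40 at 4°C. Values, from duplicates, describe thermal stability against control samples on a log2 fold-change scale.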

crizotinib = compound: C[C@@H](Oc1cc(-c2cnn(C3CCNCC3)c2)cnc1N)c1c(Cl)ccc(F)c1Cl [crizotinib]
Outline: as §1

[2] = compound: C[C@@H]1COCCN1C2=NC(=NC(=C2)C3(CC3)S(=O)(=O)C)C4=C5C=CNC5=CC=C4
Outline: as §1

[3] = compound: C[C@H](C1=CC=C(C=C1)C(=O)NC2=C3C=CNC3=NC=C2)N
Outline: as §1

duvelisib = compound: C[C@H](Nc1ncnc2nc[nH]c12)c1cc2cccc(Cl)c2c(=O)n1-c1ccccc1 [duvelisib]
Outline: as §1

gandotinib = compound: Cc1cc(Nc2cc(CN3CCOCC3)c3nc(C)c(Cc4ccc(Cl)cc4F)n3n2)n[nH]1 [gandotinib]
Outline: as §1

tozasertib = compound: Cc1cc(Nc2cc(N3CCN(C)CC3)nc(Sc3ccc(NC(=O)C4CC4)cc3)n2)n[nH]1 [tozasertib]
Outline: as §1

[4] = compound: Cc1cc(SCc2sc(-c3ccc(C(F)(F)F)cc3)nc2C)ccc1OCC(=O)O
Outline: as §1

doramapimod = compound: Cc1ccc(-n2nc(C(C)(C)C)cc2NC(=O)Nc2ccc(OCCN3CCOCC3)c3ccccc23)cc1 [doramapimod]
Outline: as §1

ispinesib = compound: Cc1ccc(C(=O)N(CCCN)[C@@H](c2nc3cc(Cl)ccc3c(=O)n2Cc2ccccc2)C(C)C)cc1 [ispinesib]
Outline: as §1

bafetinib = compound: Cc1ccc(NC(=O)c2ccc(CN3CC[C@H](N(C)C)C3)c(C(F)(F)F)c2)cc1Nc1nccc(-c2cncnc2)n1 [bafetinib]
Outline: as §1

[5] = compound: Cc1cccc(CC(=O)N2CCc3c2ccc(-c2cn(C)c4ncnc(N)c24)c3F)n1
Outline: as §1

nilotinib = compound: Cc1cn(-c2cc(NC(=O)c3ccc(C)c(Nc4nccc(-c5cccnc5)n4)c3)cc(C(F)(F)F)c2)cn1 [nilotinib]
Outline: as §1

[6] = compound: Cc1nc(Nc2n[nH]c3c2CN(C(=O)N[C@H](CN(C)C)c2ccccc2)C3(C)C)c2sccc2n1
Outline: as §1

dasatinib = compound: Cc1nc(Nc2ncc(C(=O)Nc3c(C)cccc3Cl)s2)cc(N2CCN(CCO)CC2)n1 [dasatinib]
Outline: as §1

[7] = compound: Cc1ncc(-c2ccnc(Nc3ccc(S(C)(=O)=O)cc3)n2)n1C(C)C
Outline: as §1

[8] = compound: Cn1cc(-c2ccc3c(c2)CCN3C(=O)Cc2cccc(C(F)(F)F)c2)c2c(N)ncnc21
Outline: as §1

[9] = compound: Cn1cc(-c2ccc3nnc(C(F)(F)c4ccc5ncccc5c4)n3n2)cn1
Outline: as §1

tipifarnib = compound: Cn1cncc1[C@@](N)(c1ccc(Cl)cc1)c1ccc2c(c1)c(-c1cccc(Cl)c1)cc(=O)n2C [tipifarnib]
Outline: as §1

mubritinib = compound: FC(F)(F)c1ccc(/C=C/c2nc(COc3ccc(CCCCn4ccnn4)cc3)co2)cc1 [mubritinib]
Outline: as §1

VRK2 (UniProt Q86Y07)
Sequence of UniProt Q86Y07 (Q86Y07 whole entry, looked up): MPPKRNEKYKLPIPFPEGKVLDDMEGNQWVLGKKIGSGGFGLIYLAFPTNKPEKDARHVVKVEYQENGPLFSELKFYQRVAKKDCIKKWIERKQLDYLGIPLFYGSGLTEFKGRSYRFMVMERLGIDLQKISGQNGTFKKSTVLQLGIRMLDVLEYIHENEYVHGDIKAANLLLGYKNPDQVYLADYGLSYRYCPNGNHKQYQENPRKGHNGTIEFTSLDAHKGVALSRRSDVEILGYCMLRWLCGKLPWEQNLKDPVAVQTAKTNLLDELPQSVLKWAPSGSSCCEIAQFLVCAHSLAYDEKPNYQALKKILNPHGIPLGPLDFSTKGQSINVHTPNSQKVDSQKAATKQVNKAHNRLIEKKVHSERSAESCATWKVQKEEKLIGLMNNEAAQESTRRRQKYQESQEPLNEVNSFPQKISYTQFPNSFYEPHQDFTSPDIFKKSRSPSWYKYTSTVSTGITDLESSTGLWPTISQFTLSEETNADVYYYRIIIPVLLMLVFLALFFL
log2 fold change [1]: 0.048 | log2 fold change (crizotinib): -0.16 | log2 fold change [2]: 0.015 | log2 fold change [3]: 0.472 (active) | log2 fold change (duvelisib): -0.01 | log2 fold change (gandotinib): -0.08 | log2 fold change (tozasertib): -0.057 | log2 fold change [4]: 0.012 | log2 fold change (doramapimod): 0.026 | log2 fold change (ispinesib): -0.115 | log2 fold change (bafetinib): 0.033 | log2 fold change [5]: 0.081 | log2 fold change (nilotinib): -0.062 | log2 fold change [6]: 0.414 (active) | log2 fold change (dasatinib): 0.011 | log2 fold change [7]: 0.033 | log2 fold change [8]: 0.129 | log2 fold change [9]: -0.066 | log2 fold change (tipifarnib): -0.057 | log2 fold change (mubritinib): 0.006

TMEM161B (UniProt Q8NDZ6)
Sequence of UniProt Q8NDZ6 (Q8NDZ6 whole entry, looked up): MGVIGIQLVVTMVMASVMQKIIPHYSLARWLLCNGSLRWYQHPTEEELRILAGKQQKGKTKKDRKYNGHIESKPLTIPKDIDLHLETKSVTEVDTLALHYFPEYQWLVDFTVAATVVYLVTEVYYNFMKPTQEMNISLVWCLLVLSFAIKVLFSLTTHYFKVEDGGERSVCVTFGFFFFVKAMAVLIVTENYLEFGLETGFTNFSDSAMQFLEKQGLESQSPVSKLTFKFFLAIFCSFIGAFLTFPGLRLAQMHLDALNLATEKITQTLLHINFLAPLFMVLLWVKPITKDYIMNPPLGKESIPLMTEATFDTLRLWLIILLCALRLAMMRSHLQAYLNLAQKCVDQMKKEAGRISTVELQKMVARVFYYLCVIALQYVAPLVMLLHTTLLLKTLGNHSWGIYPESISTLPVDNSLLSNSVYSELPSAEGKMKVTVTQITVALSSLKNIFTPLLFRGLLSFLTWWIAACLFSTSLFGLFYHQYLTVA
log2 fold change [1]: 0.026 | log2 fold change (crizotinib): -0.096 | log2 fold change [2]: 0.004 | log2 fold change [3]: 0.002 | log2 fold change (duvelisib): 0.128 | log2 fold change (gandotinib): -0.156 | log2 fold change (tozasertib): 0.063 | log2 fold change [4]: 0.11 | log2 fold change (doramapimod): -0.024 | log2 fold change (ispinesib): -0.055 | log2 fold change (bafetinib): -0.01 | log2 fold change [5]: 0.073 | log2 fold change (nilotinib): -0.148 | log2 fold change [6]: -0.018 | log2 fold change (dasatinib): -0.273 (active) | log2 fold change [7]: -0.046 | log2 fold change [8]: -0.08 | log2 fold change [9]: 0.103 | log2 fold change (tipifarnib): -0.043 | log2 fold change (mubritinib): 0.036

WDHD1 (UniProt O75717)
Sequence of UniProt O75717 (O75717 whole entry, looked up): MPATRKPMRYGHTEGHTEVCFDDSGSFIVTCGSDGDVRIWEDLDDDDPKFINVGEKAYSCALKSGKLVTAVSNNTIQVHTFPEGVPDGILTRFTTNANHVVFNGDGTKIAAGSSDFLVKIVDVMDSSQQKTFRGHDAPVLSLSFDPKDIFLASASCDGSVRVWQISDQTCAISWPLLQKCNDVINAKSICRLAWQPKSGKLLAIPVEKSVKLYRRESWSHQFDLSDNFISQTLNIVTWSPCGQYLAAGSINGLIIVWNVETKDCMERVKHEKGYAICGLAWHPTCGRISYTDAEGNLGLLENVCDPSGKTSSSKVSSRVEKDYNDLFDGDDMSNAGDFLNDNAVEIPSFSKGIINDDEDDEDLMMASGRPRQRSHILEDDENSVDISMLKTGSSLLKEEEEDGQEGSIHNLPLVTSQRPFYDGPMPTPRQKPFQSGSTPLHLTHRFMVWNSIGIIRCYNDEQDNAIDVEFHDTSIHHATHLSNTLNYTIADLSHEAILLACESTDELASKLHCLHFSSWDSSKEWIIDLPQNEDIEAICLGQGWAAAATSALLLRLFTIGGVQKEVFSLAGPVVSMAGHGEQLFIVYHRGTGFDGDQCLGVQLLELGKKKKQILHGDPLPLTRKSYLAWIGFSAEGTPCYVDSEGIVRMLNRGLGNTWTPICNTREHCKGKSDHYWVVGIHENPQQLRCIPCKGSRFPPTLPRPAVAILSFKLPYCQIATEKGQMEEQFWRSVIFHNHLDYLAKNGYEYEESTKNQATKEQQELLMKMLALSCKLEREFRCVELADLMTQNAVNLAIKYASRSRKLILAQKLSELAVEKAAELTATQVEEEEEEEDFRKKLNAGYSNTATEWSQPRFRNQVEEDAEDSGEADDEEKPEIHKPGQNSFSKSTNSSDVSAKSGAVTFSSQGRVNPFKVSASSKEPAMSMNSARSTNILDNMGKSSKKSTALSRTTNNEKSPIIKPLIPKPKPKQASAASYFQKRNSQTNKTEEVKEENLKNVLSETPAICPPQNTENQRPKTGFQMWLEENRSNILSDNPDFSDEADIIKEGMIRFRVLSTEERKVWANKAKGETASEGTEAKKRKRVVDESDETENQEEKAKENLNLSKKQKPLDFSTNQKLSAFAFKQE
log2 fold change [1]: 0.038 | log2 fold change (crizotinib): 0.021 | log2 fold change [2]: 0.098 | log2 fold change [3]: -0.025 | log2 fold change (duvelisib): 0.109 | log2 fold change (gandotinib): -0.029 | log2 fold change (tozasertib): 0.09 | log2 fold change [4]: 0.109 | log2 fold change (doramapimod): -0.093 | log2 fold change (ispinesib): 0.042 | log2 fold change (bafetinib): -0.009 | log2 fold change [5]: 0.008 | log2 fold change (nilotinib): -0.005 | log2 fold change [6]: -0.12 | log2 fold change (dasatinib): -0.076 | log2 fold change [7]: -0.021 | log2 fold change [8]: 0.03 | log2 fold change [9]: 0.022 | log2 fold change (tipifarnib): -0.041 | log2 fold change (mubritinib): 0.067

TNNC2 (UniProt P02585)
Sequence of UniProt P02585 (P02585 whole entry, looked up): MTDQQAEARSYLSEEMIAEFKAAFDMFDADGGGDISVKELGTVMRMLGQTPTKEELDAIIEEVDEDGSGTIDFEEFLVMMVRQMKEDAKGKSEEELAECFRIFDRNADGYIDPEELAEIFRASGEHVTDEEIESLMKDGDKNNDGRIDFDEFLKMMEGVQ
log2 fold change [1]: -0.004 | log2 fold change (crizotinib): 0.06 | log2 fold change [2]: 0.04 | log2 fold change [3]: -0.005 | log2 fold change (duvelisib): 0.072 | log2 fold change (gandotinib): 0.078 | log2 fold change (tozasertib): -1.1 (active) | log2 fold change [4]: -0.059 | log2 fold change (doramapimod): -0.014 | log2 fold change (ispinesib): 0.022 | log2 fold change (bafetinib): -0.057 | log2 fold change [5]: -0.058 | log2 fold change (nilotinib): 0.057 | log2 fold change [6]: 0.024 | log2 fold change (dasatinib): 0.022 | log2 fold change [7]: -0.015 | log2 fold change [8]: 0.049 | log2 fold change [9]: 0.032 | log2 fold change (tipifarnib): 0.015 | log2 fold change (mubritinib): 0.001

UGGT1 (UniProt Q9NYU2)
Sequence of UniProt Q9NYU2 (Q9NYU2 whole entry, looked up): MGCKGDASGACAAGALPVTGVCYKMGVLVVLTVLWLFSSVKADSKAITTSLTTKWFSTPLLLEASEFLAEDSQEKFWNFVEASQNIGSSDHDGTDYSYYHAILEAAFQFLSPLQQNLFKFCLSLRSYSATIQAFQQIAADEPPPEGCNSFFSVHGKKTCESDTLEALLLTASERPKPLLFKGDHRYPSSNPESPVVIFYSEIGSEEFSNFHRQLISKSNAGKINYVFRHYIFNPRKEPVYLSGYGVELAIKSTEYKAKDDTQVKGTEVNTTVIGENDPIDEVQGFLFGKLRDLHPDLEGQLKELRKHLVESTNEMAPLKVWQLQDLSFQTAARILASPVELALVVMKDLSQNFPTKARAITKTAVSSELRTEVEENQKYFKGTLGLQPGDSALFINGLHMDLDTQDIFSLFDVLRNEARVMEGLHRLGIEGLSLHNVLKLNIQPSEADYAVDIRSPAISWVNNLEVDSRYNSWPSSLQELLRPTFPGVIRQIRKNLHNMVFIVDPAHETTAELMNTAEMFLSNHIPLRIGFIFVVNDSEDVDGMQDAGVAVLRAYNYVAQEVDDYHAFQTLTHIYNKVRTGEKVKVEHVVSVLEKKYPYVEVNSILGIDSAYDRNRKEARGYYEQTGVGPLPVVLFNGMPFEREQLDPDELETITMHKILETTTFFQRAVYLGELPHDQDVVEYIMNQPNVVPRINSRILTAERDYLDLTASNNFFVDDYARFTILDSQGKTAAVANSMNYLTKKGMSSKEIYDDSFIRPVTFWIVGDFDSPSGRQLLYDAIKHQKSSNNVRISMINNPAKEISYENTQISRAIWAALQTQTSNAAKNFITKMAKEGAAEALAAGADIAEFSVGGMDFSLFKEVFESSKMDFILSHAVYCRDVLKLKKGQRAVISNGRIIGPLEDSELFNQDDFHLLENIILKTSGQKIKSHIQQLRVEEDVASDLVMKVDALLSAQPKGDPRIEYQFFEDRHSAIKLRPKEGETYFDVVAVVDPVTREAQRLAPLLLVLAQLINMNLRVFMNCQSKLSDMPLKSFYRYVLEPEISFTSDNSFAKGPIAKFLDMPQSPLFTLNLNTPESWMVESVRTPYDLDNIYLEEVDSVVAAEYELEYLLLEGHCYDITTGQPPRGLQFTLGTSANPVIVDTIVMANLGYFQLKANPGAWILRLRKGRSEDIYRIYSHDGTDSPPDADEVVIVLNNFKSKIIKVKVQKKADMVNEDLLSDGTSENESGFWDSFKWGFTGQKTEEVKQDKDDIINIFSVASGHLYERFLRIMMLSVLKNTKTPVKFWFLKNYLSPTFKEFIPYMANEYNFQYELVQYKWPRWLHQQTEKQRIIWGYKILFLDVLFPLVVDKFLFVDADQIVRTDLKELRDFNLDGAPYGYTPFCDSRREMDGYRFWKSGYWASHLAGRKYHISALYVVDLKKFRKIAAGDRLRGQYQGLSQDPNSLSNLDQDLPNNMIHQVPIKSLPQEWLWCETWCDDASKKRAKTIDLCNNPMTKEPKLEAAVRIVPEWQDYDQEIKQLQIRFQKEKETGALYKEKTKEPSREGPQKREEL
log2 fold change [1]: 0.013 | log2 fold change (crizotinib): 0 | log2 fold change [2]: 0.012 | log2 fold change [3]: 0.009 | log2 fold change (duvelisib): -0.005 | log2 fold change (gandotinib): 0.005 | log2 fold change (tozasertib): 0.008 | log2 fold change [4]: 0.016 | log2 fold change (doramapimod): 0.017 | log2 fold change (ispinesib): 0.012 | log2 fold change (bafetinib): -0.005 | log2 fold change [5]: -0.007 | log2 fold change (nilotinib): -0.015 | log2 fold change [6]: 0.016 | log2 fold change (dasatinib): -0.007 | log2 fold change [7]: -0.036 | log2 fold change [8]: -0.017 | log2 fold change [9]: -0.001 | log2 fold change (tipifarnib): -0.026 | log2 fold change (mubritinib): -0.043

WASHC5 (UniProt Q12768)
Sequence of UniProt Q12768 (Q12768 whole entry, looked up): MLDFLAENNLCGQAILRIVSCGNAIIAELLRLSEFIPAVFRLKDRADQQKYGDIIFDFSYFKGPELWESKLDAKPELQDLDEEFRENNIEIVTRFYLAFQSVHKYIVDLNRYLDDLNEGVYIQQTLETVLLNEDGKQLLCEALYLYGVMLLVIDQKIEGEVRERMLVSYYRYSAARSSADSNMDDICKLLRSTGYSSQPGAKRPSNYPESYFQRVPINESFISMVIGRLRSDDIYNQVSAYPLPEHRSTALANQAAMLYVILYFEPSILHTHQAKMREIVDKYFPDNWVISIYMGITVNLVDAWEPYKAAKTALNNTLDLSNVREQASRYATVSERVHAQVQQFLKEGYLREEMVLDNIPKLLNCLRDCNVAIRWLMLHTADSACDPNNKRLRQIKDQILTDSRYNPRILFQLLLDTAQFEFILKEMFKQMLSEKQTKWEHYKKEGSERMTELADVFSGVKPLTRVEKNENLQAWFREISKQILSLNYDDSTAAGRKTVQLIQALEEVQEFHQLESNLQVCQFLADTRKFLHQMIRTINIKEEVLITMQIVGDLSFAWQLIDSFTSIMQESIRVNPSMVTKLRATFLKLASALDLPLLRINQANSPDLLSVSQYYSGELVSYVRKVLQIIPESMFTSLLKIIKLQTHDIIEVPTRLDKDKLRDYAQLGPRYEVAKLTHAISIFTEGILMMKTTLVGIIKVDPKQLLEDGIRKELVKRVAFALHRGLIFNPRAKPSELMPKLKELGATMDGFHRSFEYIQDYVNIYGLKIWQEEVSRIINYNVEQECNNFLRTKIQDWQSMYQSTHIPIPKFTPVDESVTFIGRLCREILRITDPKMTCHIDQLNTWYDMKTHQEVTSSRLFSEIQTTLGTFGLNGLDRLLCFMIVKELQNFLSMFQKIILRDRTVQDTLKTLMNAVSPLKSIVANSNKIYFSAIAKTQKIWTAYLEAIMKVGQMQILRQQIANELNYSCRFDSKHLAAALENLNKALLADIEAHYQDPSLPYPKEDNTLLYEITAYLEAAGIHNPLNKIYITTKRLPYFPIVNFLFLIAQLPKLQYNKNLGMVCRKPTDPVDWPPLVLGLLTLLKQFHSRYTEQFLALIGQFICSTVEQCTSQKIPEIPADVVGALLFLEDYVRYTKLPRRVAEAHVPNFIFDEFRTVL
log2 fold change [1]: -0.023 | log2 fold change (crizotinib): -0.133 | log2 fold change [2]: -0.068 | log2 fold change [3]: 0.053 | log2 fold change (duvelisib): -0.034 | log2 fold change (gandotinib): -0.002 | log2 fold change (tozasertib): -0.02 | log2 fold change [4]: 0.032 | log2 fold change (doramapimod): 0.073 | log2 fold change (ispinesib): -0.093 | log2 fold change (bafetinib): -0.052 | log2 fold change [5]: 0.044 | log2 fold change (nilotinib): -0.046 | log2 fold change [6]: -0.001 | log2 fold change (dasatinib): -0.112 | log2 fold change [7]: -0.004 | log2 fold change [8]: 0.005 | log2 fold change [9]: 0.086 | log2 fold change (tipifarnib): -0.001 | log2 fold change (mubritinib): 0.027

VPS37A (UniProt Q8NEZ2)
log2 fold change [1]: 0.035 | log2 fold change (crizotinib): -0.146 | log2 fold change [2]: 0.092 | log2 fold change [3]: -0.084 | log2 fold change (duvelisib): 0.044 | log2 fold change (gandotinib): -0.292 | log2 fold change (tozasertib): 0.057 | log2 fold change [4]: 0.206 | log2 fold change (doramapimod): -0.017 | log2 fold change (ispinesib): 0 | log2 fold change (bafetinib): -0.065 | log2 fold change [5]: -0.06 | log2 fold change (nilotinib): -0.134 | log2 fold change [6]: -0.27 | log2 fold change (dasatinib): -0.168 | log2 fold change [7]: -0.039 | log2 fold change [8]: 0.048 | log2 fold change [9]: 0.014 | log2 fold change (tipifarnib): -0.112 | log2 fold change (mubritinib): -0.038

WAPL isoform 3 (UniProt Q7Z5K2)
log2 fold change [1]: 0.052 | log2 fold change (crizotinib): -0.23 | log2 fold change [2]: 0.18 | log2 fold change [3]: -0.142 | log2 fold change (duvelisib): 0 | log2 fold change (gandotinib): -0.199 | log2 fold change (tozasertib): 0.052 | log2 fold change [4]: -0.006 | log2 fold change (doramapimod): 0.017 | log2 fold change (ispinesib): -0.026 | log2 fold change (bafetinib): 0 | log2 fold change [5]: -0.044 | log2 fold change (nilotinib): -0.011 | log2 fold change [6]: 0.01 | log2 fold change (dasatinib): -0.081 | log2 fold change [7]: -0.03 | log2 fold change [8]: 0.04 | log2 fold change [9]: 0.096 | log2 fold change (tipifarnib): -0.218 | log2 fold change (mubritinib): 0.156

U2AF1 isoform 2 (UniProt Q01081)
log2 fold change [1]: -0.046 | log2 fold change (crizotinib): 0.067 | log2 fold change [2]: 0.03 | log2 fold change [3]: -0.134 | log2 fold change (duvelisib): 0.044 | log2 fold change (gandotinib): -0.005 | log2 fold change (tozasertib): 0.05 | log2 fold change [4]: 0.114 | log2 fold change (doramapimod): -0.143 | log2 fold change (ispinesib): 0 | log2 fold change (bafetinib): 0.037 | log2 fold change [5]: -0.06 | log2 fold change (nilotinib): -0.017 | log2 fold change [6]: -1.31 (active) | log2 fold change (dasatinib): -0.056 | log2 fold change [7]: 0.058 | log2 fold change [8]: 0.01 | log2 fold change [9]: -0.06 | log2 fold change (tipifarnib): 0.034 | log2 fold change (mubritinib): -0.099
